LASV entry inh: qHTS for Inhibitors of binding or entry into cells for Lassa Virus; Lassa virus pseudotype entry inhibition, cell reporter; Potency, µM (series often up to 37.9 µM), for the others: top-dose activity change, negative = inhibition, actives largely listed as inhibitors; 300,000 tested, 1.2% active; AID 540256, 2011; calls by dose curve; tested in HEK293 cells; also: potency is read from the fitted curve at half-maximal effect; % is scaled to controls: 0 for no effect and ±100 for the full control effect; nearly all actives have a fitted effect of over 50% in size
Marburg entry inh: qHTS for inhibitors of binding or entry into cells for Marburg Virus; Potency, µM (top dose mostly 37.8 µM), inactives show top-dose activity change, negative = inhibition, actives largely listed as inhibitors; Marburg virus pseudotyped entry inhibition, cell reporter; 300,000 tested, 1.8% active; calls by dose curve; tested in HEK293 cells; also: potency is read from the fitted curve at half-maximal effect; % is scaled to controls: 0 for no effect and ±100 for the full control effect
Cycloheximide cs: Cycloheximide Counterscreen for Small Molecule Inhibitors of Shiga Toxin | cell reporter, cycloheximide protein synthesis inhibition counterscreen | max response, % | 300,000 tested, 12% active | AID 2314, 2010; in the data active = max response mostly above about 13%, no sharp cut-off; inactive = mostly below about 14%; also: read at 38.3 µM for the half of the compounds with a filed dose; 0% is about no effect
Shiga toxin inh: A qHTS for Small Molecule Inhibitors of Shiga Toxin; AID 2315, 2010; Vero cells, Shiga toxin protein synthesis inhibition reporter; 290,000 tested, 9.2% active; inhibition, % at 38.7 µM; in the data active = inhibition mostly above about 28%, no sharp cut-off; inactive = mostly below about 43%; also: 0% is about no effect
An asterisk follows results filed as active; ? = inconclusive; · = no result shown; [ ] = remark or other dose. Most compounds without a hit are left out; they make up all but 12% or so of the library.

SMILES	LASV entry inh	Marburg entry inh	Cycloheximide cs	Shiga toxin inh
O=C(CCc1ccccc1)NC(=S)Nc1cccc(C(=O)O)c1	3.4%[46.1 µM]	?	58.2*	102.9*
CCOC(=O)Cn1nc(-c2ccccc2)c2cnc3ccc(OCC)cc3c21	1.2%[46.1 µM]	1.8%[46.1 µM]	·	·
Cc1ccc(-c2csc(-c3c[nH]c4ccccc34)n2)c(C)c1	-8.7%	?	35.5*	78.3*
COc1ccccc1C(=O)N/N=C(\C)CC(=O)Nc1ccc(Cl)cn1	-0.9%	-4.8%[46.1 µM]	37.3*	49.7*
O=C(Nc1ccc(-c2cnco2)cc1)c1ccc(F)cc1F	?	6.4%	33.6*	34.6*
CCOC(=O)C1=C(C)NC(C)=C(C(=O)OCC)C1C(=O)OCC(=O)NC1(C#N)CCCCC1	-13.9%	?	·	·
CCOC(=O)c1ccc(NC(=O)N2CCN(C3CCCCC3)CC2)cc1	-1.5%	?	-1.9	-3.5
COc1ccccc1N1CCN(/N=C/c2ccc(C(=O)O)cc2)CC1	·	·	48.2*	154.1*
Cc1ccccc1C(=O)N1CCN(c2ccc(NC(=O)CSc3ccc(Cl)cc3)cc2)CC1	?	11.2µM*	6.0	-8.6
Cc1cc(=O)[nH]c(SCC(=O)c2ccc(C)c(C)c2)n1	-1.3%	1.1%	13.2	62.2
Cc1ccc2cccnc2c1N	?	2.9%	17.3	12.5
COc1ccc(C2=NN(C(=O)COc3ncnc4ccccc34)C(c3ccco3)C2)cc1 (configuration not stated)	?	?	-3.9	-10.1
CC(NC(=O)c1ccc(CS(C)(=O)=O)cc1)c1cccc2ccccc12 (configuration not stated)	·	-24.2%[46.1 µM]	-3.2	-2.5
O=C(NC1CCCC1)c1ccc(Br)o1	-1.5%	-5.7%	-2.6	-3.7
CC1SCC(=O)N(CC(=O)Nc2ccc3c(c2)OCCO3)C1=O (configuration not stated)	0.4%	3.3%	32.8*	32.8
Cc1ccc(C)c(-n2nnc(C(=O)Nc3ccc(Br)cc3)c2C)c1	-4.2%[46.1 µM]	10.0%[46.1 µM]	·	·
Cc1ccc(CN2CC(C(=O)Nc3ccc(F)c([N+](=O)[O-])c3)CC2=O)cc1 (configuration not stated)	7.3%	?	4.8	-8.6
O=C(CCNC(=O)c1ccccc1Cl)Nc1nc2ccccc2s1	-2.6%	13.0%[46.1 µM]	36.9*	143.3*
COc1ccccc1NC(=O)CC(c1cc(OC)c(OC)c(OC)c1)N1Cc2ccccc2C1=O (configuration not stated)	10.2%[46.1 µM]	·	·	·
Cc1ccc(C)c(OCCC(=O)NCCc2ccc(F)cc2)c1	7.9%[46.1 µM]	-13.2%[46.1 µM]	-2.6	-18.0
O=C(O)COc1ccc2c(c1)O/C(=C\c1cccs1)C2=O	4.5%	20.2%[46.1 µM]	-1.4	5.4
O=C1NC(=O)/C(=C\c2ccc(Cl)nc2)S1	·	·	34*	68*
Cc1cc(C)c2c(N)c(C(=O)Nc3ccccc3Cl)sc2n1	-18.4%	?	·	·
Cc1cccc(N2CCN(c3nc4ccccc4c4nnc(C)n34)CC2)c1C	?	-13.5%[46.1 µM]	·	·
CC(NC(=O)CN1CCc2ccccc21)c1ccccc1 (configuration not stated)	-7.0%	-1.7%	-1.8	-2.9
SMILES	LASV entry inh	Marburg entry inh	Cycloheximide cs	Shiga toxin inh
COc1ccc(NC(=O)CN2C(=O)CSC(C)C2=O)cc1 (configuration not stated)	2.5%	9.5%	14.9	23.2
CC(C)(C)c1ccc(/C=N/Nc2nncn2N)cc1	?	?	17.1*	12.7
COc1ccc(-n2cnc3cc([N+](=O)[O-])ccc32)cc1	29.3%	-7.2%[46.1 µM]	9.8	50.8
COc1ccccc1NC(=O)Nc1ccc(C)cn1	·	·	10.4	23.2
O=C(Nc1nc2ccc([N+](=O)[O-])cc2s1)C1CCCO1 (configuration not stated)	2.3%	-22.7%[46.1 µM]	36.8*	112.4*
Cc1ccc(O)c(C(=O)CC(=O)c2ccccc2Cl)c1	?	?	37.7*	81.3*
CN(C)CCCN(C(=O)c1ccc(S(=O)(=O)N2CCOCC2)cc1)c1nc2cc3c(cc2s1)OCO3	·	·	-2.0	-3.3
COc1cccc(-c2nnc(SCC(N)=O)n2-c2ccc(Cl)cc2)c1	-9.8%	-8.6%	-2.2	-6.2
Cc1ccc(SCCC(=O)N(C)C)cc1	?	?	17.0*	22.9
Cn1nc(-c2ccccc2)c(/C=N/O)c1Cl	16.0%[46.1 µM]	2.0%[46.1 µM]	12.0	9.3
Cc1cccc(NC(=O)CCSc2ccccn2)c1	?	?	74.8*	74.0*
O=C(Nc1ccc2c(c1)OCO2)C1CCCN1C(=O)OCc1ccccc1 (configuration not stated)	5.5%	1.9%	-2.5	14.3
CC(=O)N1N=C(c2ccco2)CC1c1ccc(C)cc1 (configuration not stated)	24.0%	?	-3.8	20.1
O=C(O)c1ccc(/C=C/c2ccc3cccc(O)c3n2)cc1	?	?	41.1*	81.9*
CCN1CCN(CCNC(=O)c2ccc(/C=C3\Sc4ccccc4N(Cc4ccccc4F)C3=O)cc2)CC1	·	·	-7.0	-19.9
COc1ccc(-c2csc(N3CCOCC3)n2)cc1OC	?	-12.1%	51.3*	74.6*
Cc1ccc(C)c(CSc2nc3ccncc3n2CC(=O)Nc2ccc(C)c(C)c2)c1	8.4%	-32.6%	8.5	-11.5
CC1Oc2ccccc2C(=O)N(CC(=O)c2ccc3c(c2)OCCO3)C1=O (configuration not stated)	·	·	30.4*	71.9*
CCc1ccccc1N/N=C(/C)c1c(O)cc(C)oc1=O	-1.9%	8.3%	1.1	-6.3
CSCc1ccc(C(=O)NCc2ccccc2)cc1	-22.3%	?	31.0*	27.3
CCN(CC)c1ccc(C2Nc3cccc4cccc(c34)N2)cc1	4.2%[46.1 µM]	3.6%[46.1 µM]	25.3*	23.8
Cc1nc2ccccn2c1C(=O)NNC(=O)Nc1cccc(C(F)(F)F)c1	·	·	-0.1	4.9
Cc1ccc([C@H]2C[C@H](O)[C@@H](n3cc(COC(=O)c4ccccc4)nn3)CN2C(=O)c2cccs2)cc1	1.0%[46.1 µM]	·	·	·
N#Cc1ccccc1OCCN1C(=O)c2ccccc2C1=O	19.6%	?	40.4*	86.0*
O=C(Nc1ccnn1C1CCN(Cc2cccc(OCCO)c2)CC1)C1CCOC1 (configuration not stated)	5.2%	-27.1%	-2.3	15.9
SMILES	LASV entry inh	Marburg entry inh	Cycloheximide cs	Shiga toxin inh
O=C(c1nn2c(C(F)(F)F)cc(-c3cccs3)nc2c1Cl)N1CCCc2ccccc21	?	?	47.9*	79.8*
CCCCSc1nnc(-c2ccccc2N)c(=O)[nH]1	17.5%	-1.7%	27.6*	77.4*
C/C(=N\NC(=O)c1ccccc1)C1C2C=CC(C2)C1(C)C (configuration not stated)	?	1.5%	48.5*	91.5*
Cc1cc(C)nc(SCc2cn3c(C)cccc3n2)n1	-5.6%	-4.4%	-2.6	-3.4
CCc1ccc(NC(=O)c2ccc3c(=O)n4c(nc3c2)CCCCC4)cc1	·	·	36.5*	47.2*
COc1ccc(-n2c(-c3ccc(F)cc3)cnc2SCC(=O)NCc2ccco2)cc1	-4.7%	-6.5%	49.2*	103.0*
